Structures are written as SMILES. The source made the active and inactive calls. The rule behind the calls is not given here. Starred links: 1 amine or outer side, 2 acyl side, 3 side chain; linkers in the order of their positions; H or OH if unused. Positions of bridges follow the written chain, without caps; N, C: chain ends. Non-standard residues stand in square brackets, D forms with d. Residues, ends and D or L forms follow the SMILES beside them. ξ: configuration not given here. *: point of attachment. ΔAla(E,3-NHCONH2) = NC(=O)N/C=C(/N)C(=O)O; X1 = NC1=NCCC(C(N[*:1])C(=O)[*:2])N1; ξβ3hOrn = NCCCC(N)CC(=O)*; Dap = NC[CH](N)C(=O)O

In this assay the test system is Aerobactin synthetase IucA (Klebsiella pneumoniae hvKP1). Kind of assay: Biochemical IucA enzyme inhibition primary screen of the Spectrum library (AID 1346200).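 Note: 100% = wells without compound and 0% = wells lacking enzyme.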 Conditions: malachite green pyrophosphate, A620, at 8 µM, stronger effect = lower value.
In the case of `S=c1ccss1`, the activity remaining is 84.5% (inactive).
Under `CCN(CC)CCOC(=O)C(c1ccccc1)c1ccccc1` stands 112% (inactive); under `CC(=O)OCC(=O)[C@@]1(O)[C@H](OC(C)=O)CC2C3CCC4=CC(=O)C=C[C@]4(C)[C@@]3(F)[C@@H](O)C[C@@]21C` (stereo not given in full), 120% (inactive); under `C=CCCCCCCCCCCCC(O)CC(O)COC(C)=O` (stereo not given) (tested in a mixture with another compound), 81.7% (inactive).
With `O=C(COc1ccc(Cl)cc1)N1CCN(Cc2ccc3c(c2)OCO3)CC1` the figure was 107% (inactive); with `COc1c(O)cc2c(c1O)[C@H]1O[C@H](CO)[C@@H](O)[C@H](O)[C@@H]1OC2=O`, 112% (inactive).
`OCCOCCN1CCN(C2=Nc3ccccc3Sc3ccccc32)CC1`: the activity remaining was 105% (inactive).
Turning to `COC(=O)CCC(C)[C@H]1CCC2C3C(C[C@H](O)[C@@]21C)[C@@]1(C)CC[C@@H](O)C[C@H]1C[C@H]3O` (stereo not given in full), the activity remaining is 105% (inactive).
Under `CNC[C@@H](O)c1ccc(O)c(O)c1` stands 115% (inactive); under `CCCCCCCCCCCC[C@H](C(=O)O)[C@@H](C)C(=O)O`, 115% (inactive); under `CO/N=C(/C(=O)N[C@@H]1C(=O)N2C(C(=O)O)=C(COC(C)=O)CS[C@H]12)c1csc(N)n1`, 117% (inactive).
With `CN(C)CCOC(=O)C(c1ccccc1)C1(O)CCCC1` (stereo not given), the activity remaining was 115% (inactive).
Under `Cc1onc(-c2c(Cl)cccc2Cl)c1C(=O)N[C@@H]1C(=O)N2[C@@H]1SC(C)(C)[C@@H]2C(=O)O` stands 121% (inactive); under `COC(=O)c1c(OC)cc2c(c1C)Oc1c(Cl)c(O)c(Cl)c(C)c1C(=O)O2`, 116% (inactive).
As to `C[C@H]1CC2C([C@@H](O)C[C@@]3(C)C2CC[C@]3(O)C(=O)CO)[C@@]2(C)C=CC(=O)C=C12` (stereo not given in full), the activity remaining was 115% (inactive).
On to `CN(C)c1ccc(C(=C2C=CC(=[N+](C)C)C=C2)c2ccc(N(C)C)cc2)cc1`, for which the activity remaining was 118% (inactive).
With `CC1(C)S[C@@H]2[C@H](NC(=O)[C@@H](N)c3ccc(O)cc3)C(=O)N2[C@H]1C(=O)O` the figure was 99.8% (inactive); with `O=C(Oc1cc(O)cc2c1C[C@@H](OC(=O)c1cc(O)c(O)c(O)c1)[C@@H](c1cc(O)c(O)c(O)c1)O2)c1cc(O)c(O)c(O)c1`, 122% (inactive).
As to `COc1ccc2c(c1)OCC(Cc1ccc(OC)c(O)c1)C2=O` (stereo not given), the activity remaining was 115% (inactive).
Under `CC1(C)C=Cc2c(cc3occ(-c4ccc5c(c4)OCO5)c(=O)c3c2O)O1` stands 118% (inactive).
With `NCCCC(N)CC(=O)NCC1NC(=O)C(CO)NC(=O)C(N)CNC(=O)C(C2CCN=C(N)N2)NC(=O)/C(=C\NC(N)=O)NC1=O` (stereo not drawn) (H-[Dap]S[Dap](ξβ3hOrn)[ΔAla(E,3-NHCONH2)][X1]; lactam 1-C; configuration not given here), the activity remaining was 101% (inactive).
With `COC(=O)N/N=C/c1c[n+]([O-])c2ccccc2[n+]1[O-]` the figure was 109% (inactive); with `Cc1cc(C(C)(C)CC(C)(C)C)ccc1OCCOCC[N+](C)(C)Cc1ccccc1`, 118% (inactive); with `CC(C)c1c(O)ccc2c1CCC1[C@@](C)(CO)CCC[C@]21C` (stereo not given in full), 101% (inactive).
With `C=C1C2=CC(=O)O[C@@H](c3ccoc3)[C@]2(C)CCC1[C@@]1(C)C=CC(=O)C(C)(C)[C@@H]1CC(=O)OC` (stereo not given in full) the figure was 100% (inactive).
Under `CC(C)(C)CC(C)(C)c1ccc(OCCOCC[N+](C)(C)Cc2ccccc2)cc1` stands 113% (inactive); under `CCN(CC)CCNc1ccc(CO)c2sc3ccccc3c(=O)c12`, 114% (inactive); under `Nc1ncnc2c1ncn2C1O[C@H](COP(=O)(O)O)[C@@H](O)[C@H]1O` (stereo not given in full), 98% (inactive).
On to `CC[C@H]1OC(=O)[C@H](C)[C@@H](O[C@H]2C[C@@](C)(OC)[C@@H](O)[C@H](C)O2)[C@H](C)[C@@H](O[C@@H]2O[C@H](C)C[C@H](N(C)C)[C@H]2O)[C@](C)(O)C[C@@H](C)[C@@H]2N[C@@H](COCCOC)O[C@H]([C@H]2C)[C@]1(C)O`, for which the activity remaining is 117% (inactive).
Under `CN[C@@H]1[C@H](OC2[C@H](O[C@H]3[C@H](O)[C@@H](O)[C@H](N=C(N)N)[C@@H](O)[C@@H]3N=C(N)N)O[C@@H](C)[C@]2(O)C=O)O[C@@H](CO)[C@H](O)[C@H]1O` (stereo not given in full) stands 108% (inactive); under `O=c1c(O)cccc2c([C@H]3Oc4cc(O)cc(O)c4C[C@@H]3O)cc(O)c(O)c12`, 99.4% (inactive); under `COc1cc(C(=O)NCCCCCC(=O)O)cc(OC)c1OC`, 120% (inactive).
Consider `C[n+]1ccccc1/C=N/O`, for which the activity remaining is 117% (inactive).
For `O=C1[C@H](CCC(O)c2ccc(F)cc2)[C@@H](c2ccc(O)cc2)N1c1ccc(F)cc1` (stereo not given in full), the activity remaining is 122% (inactive).
Consider `CC1(C)CC[C@]2(C(=O)O)CC[C@]3(C)C(=CCC4[C@@]5(C)CC[C@H](O)C(C)(C)C5[C@H](O)C[C@]43C)C2C1` (stereo not given in full), for which the activity remaining was 76.1% (inactive).
Turning to `Nc1ncnc2c1ncn2[C@@H]1O[C@H](CO)[C@@H](O)[C@@H]1O`, the activity remaining is 107% (inactive).
For the molecule `CC(=O)OCC[C@H](C)CCC=C(C)C`, the activity remaining is 104% (inactive).
With `CC(=O)OCC(OC(C)=O)C(OC(C)=O)C(OC(C)=O)C(OC(C)=O)C(COC(C)=O)OC(C)=O` (stereo not given) the figure was 103% (inactive).
With `Cc1cc(O)c(C=O)c2c1C(=O)Oc1c(COC(=O)/C=C/C(=O)O)c(O)c(C(=O)O)c(C)c1O2` the figure was 93.9% (inactive).
With `Oc1c(Cl)cc(Cl)c2cccnc12` the figure was 113% (inactive).
